Source: PubChem
UBC9 SUMO inh – inhibitors of in vitro SUMOylation cascade, primary screen, biochemical, HTRF, uHTS | HTRF SUMOylation assay, SAE1/SAE2 + UBC9 | inhibition, % at 35 µM | 290,000 compounds, 0.36% hits | AID 2006, 2009; in the data active = inhibition above about 50%, passing the limit was not always enough
PERK inhibitor – block of dimerizer-induced PERK translation repression, primary screen, PERK inhibitor project, CHO PERK-DD cells, SEAP luminescence, HTS. CHO PERK-DD fusion, SEAP luminescence translation reporter. inhibition, % at 5.6 µM. 220,000 compounds, 0.17% hits. AID 1416, 2008;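 active = inhibition above the mean inhibition of all tested compounds plus 3 SD, set separately per screening campaign, cut at about 2.9% in these data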;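 also: PERK kinase domain activated by AP20187 dimerizer at 100 nM; 0% = DMSO with dimerizer and 100% = rapamycin at 8.4 µM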
p97 inhibitor – inhibitors of human p97 ATPase, primary screen, biochemical. recombinant p97 ATPase, Kinase-Glo ATP luminescence, 3 h. inhibition, % at 8 µM. 220,000 compounds, 0.42% hits. AID 1481, 2009; in the data active = inhibition above about 15%;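 also: 0% = DMSO vehicle and 100% = wells lacking enzyme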
Target sequence (P55072 whole entry, looked up): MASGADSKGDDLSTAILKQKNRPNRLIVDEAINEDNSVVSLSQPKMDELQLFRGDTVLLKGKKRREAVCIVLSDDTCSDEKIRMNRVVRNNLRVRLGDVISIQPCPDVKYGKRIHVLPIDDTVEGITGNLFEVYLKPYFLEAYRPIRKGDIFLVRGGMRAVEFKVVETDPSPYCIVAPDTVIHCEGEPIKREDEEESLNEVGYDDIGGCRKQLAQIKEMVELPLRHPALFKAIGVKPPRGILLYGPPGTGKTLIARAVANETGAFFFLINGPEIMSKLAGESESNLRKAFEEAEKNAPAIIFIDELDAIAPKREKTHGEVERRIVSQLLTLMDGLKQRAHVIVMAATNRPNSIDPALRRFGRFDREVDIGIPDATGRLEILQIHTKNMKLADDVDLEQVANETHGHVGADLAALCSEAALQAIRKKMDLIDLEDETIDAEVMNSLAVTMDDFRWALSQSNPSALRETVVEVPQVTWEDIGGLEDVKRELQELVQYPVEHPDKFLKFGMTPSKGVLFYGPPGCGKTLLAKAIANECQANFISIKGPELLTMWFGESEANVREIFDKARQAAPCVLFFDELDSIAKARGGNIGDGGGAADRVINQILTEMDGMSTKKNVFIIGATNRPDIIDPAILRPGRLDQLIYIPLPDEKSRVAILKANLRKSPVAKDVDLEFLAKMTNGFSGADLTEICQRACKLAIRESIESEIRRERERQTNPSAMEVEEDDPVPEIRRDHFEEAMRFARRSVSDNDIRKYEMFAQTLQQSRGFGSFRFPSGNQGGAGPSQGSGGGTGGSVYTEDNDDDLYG
Redox H2O2 prof – compounds producing H2O2 with reducing agent – biochemical, NIH compound library profiling, artefact control for MLSCN library redox annotation, primary screen; DTT-dependent redox cycling H2O2, phenol red/HRP absorbance; 100% = 100 µM peroxide control, 0% = buffer; AID 878, 2007; activation, % at 10 µM; 200,000 compounds, 0.03% hits;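 active = activation of at least 50% relative to the plate's high and low controls in the primary single-dose screen; inactive = activation below 50%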;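 also: compound incubated with DTT at 0.8 mM final as the reducing agent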
Active calls of the source: *; ? = inconclusive; . = not tested or not shown. Most compounds without a hit are left out; they make up all but 0.69% or so of the library.

SMILES	UBC9 SUMO inh	PERK inhibitor	p97 inhibitor	Redox H2O2 prof
O=c1c(-c2ccccc2)coc2c(CN3CCCC3)c(O)ccc12	50*	0	-2	-1
O=C(Nc1ccccc1-c1nc2ccccc2s1)c1cccnc1Cl	58*	-1	1	-4
CCOc1ccc(Br)cc1S(=O)(=O)N1CCCN(C)CC1	4	.	.	.
O=C(NCC(O)CO)c1ccc2[nH]c3ccccc3c2c1 (stereo not given)	30	1	9	1
CCn1c(=O)c2cc(C(=O)NC(C)C)sc2c2ccccc21	8	-2	15*	.
CC(=O)NCc1c(Cl)cccc1-n1cccc1	30	3.3*	5	1
O=C(c1cccs1)N1N=C(c2ccccc2)CC1c1ccccc1O (stereo not given)	66*	1	2	-1
Cc1ccc(-c2cc3c(nn2)-c2ccccc2C3=O)cc1	-8	1	-36	.
O/N=C/c1ccc(-c2cc(Cl)ccc2Cl)o1	12	0	6	1
Cn1cccc1/C=N/NC(=O)c1sc2cc(Cl)ccc2c1Cl	56*	1	6	1
NCC[C@H](O)C(=O)N[C@@H]1C[C@H](N)[C@@H](O[C@H]2O[C@H](CN)[C@@H](O)[C@H](O)[C@H]2O)[C@H](O)[C@H]1O[C@H]1O[C@H](CO)[C@@H](O)[C@H](N)[C@H]1O	71*	1	7	1
CCOc1ccc(NC(=O)CSc2nc3ccsc3c(=O)n2CCC(=O)O)cc1	6	.	.	.
CC(=O)Oc1c(/C=C(\C#N)C(N)=O)[nH]c2ccccc12	89	2.9*	3	0
CC(=O)c1ccc(NC(=O)CC2Nc3cccc4cccc(c34)NC2=O)cc1 (stereo not given)	96*	0	11	1
Cc1cccc(CN2CCN(Cc3ccc4nonc4c3)CC2CCO)n1 (stereo not given)	1	1	0	-1
COc1ccc(N2CC(C(=O)N/N=C/c3ccc(C)cc3)CC2=O)cc1 (stereo not given)	19	0	15*	-1
COc1ccc(C(=O)NCc2ccc3c(c2)cc(C)n3C)cc1OC	-2	1	4	0
Nc1ccc(N2CCCCCC2)cc1	62*	0	0	0
Cc1ccccc1-c1nc2cc(N)ccc2o1	65*	0	-6	0
Cc1n[nH]c(=O)nc1NCCN(C)C	23	3.5*	3	-1
O=C(/C=C/c1ccc(NC(=O)c2ccccc2-c2ccccc2C(=O)O)cc1)c1ccccc1	37	.	.	.
Nc1ccc2oc(-c3ccc4nc[nH]c4c3)nc2c1	?	1	-3	0
O=Cc1ccc(-c2cc(Cl)ccc2Cl)[nH]1	17	3.3*	4	-1
O=S(=O)(Nc1ccc(O)c2ccccc12)c1ccc(Br)cc1	86*	.	.	.
Cc1ccccc1NNC(=O)C(=O)NNc1ccccc1C	-16	0	-4	.
SMILES	UBC9 SUMO inh	PERK inhibitor	p97 inhibitor	Redox H2O2 prof
Cc1ccc(/C=N/NC(=O)NC23CC4CC(CC(C4)C2)C3)o1	-10	0	3	.
COC(=O)C(N)Cc1ccc(O)cc1 (stereo not given)	6	0	1	0
Cc1ccc(S(=O)(=O)n2nc(OC(=O)c3ccccc3C)cc2N)cc1	-21	.	.	.
COc1ccc(S(=O)(=O)N2CCC(C(=O)NCCCN3CCOCC3)CC2)cc1	6	.	.	.
Cc1nc(C(C)N(C)Cc2nc(-c3ccc4c(c3)OCO4)no2)c(C)s1 (stereo not given)	-4	3.0*	-2	-2
COc1ccccc1C1=NOC(C(=O)N2CCN(C(=O)c3ccco3)CC2)C1 (stereo not given)	5	.	.	.
N#Cc1c(N)n(-c2cccc(C(=O)O)c2)c2nc3ccccc3nc12	60*	0	5	.
Cc1ccc2nc3c(cc(C(=O)NCc4ccco4)c(=N)n3Cc3ccco3)c(=O)n2c1	74*	0	3	12
CCN(CC(=O)Nc1ccc([N+](=O)[O-])cc1OC)CC(=O)NC(C)(C)C	9	-1	-5	0
CCCCn1c(N)c(N(Cc2ccccc2OC)C(=O)CCC(C)C)c(=O)[nH]c1=O	-5	.	.	.
Cc1ccc(/C=C2\SC(=S)N(C3CCS(=O)(=O)C3)C2=O)o1 (stereo not given)	21	1	8	0
COc1cc2c(C#N)c(N3CCN(C)CC3)nc(N)c2c(N)n1	99*	0	5	0
CSCC[C@H](NC(=O)Cc1c(C)c2c(cc(C)c3c(C)c(C)oc32)oc1=O)C(=O)O	57*	.	.	.
Cn1c(=O)cc(C(=O)N/N=C/c2ccc(Cl)cc2)[nH]c1=O	74	2.9*	6	.
